Results as given in the supplement of paper PMC3414501.
Counter-ions that a name gives are not always drawn. Unmarked numbers belong to inactive results.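 Rule for the calls: active = score above 5; some higher scores were not called.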

test system: S. cerevisiae SK1 pCDA2-eGFP (USY613), sporulating; assay: CDA2-GFP sporulation assay sensitivity score (z-score vs DMSO controls); higher = stronger inhibition of sporulation, active = hit call of the paper

SMILES | CDA2-GFP sporulation assay sensitivity score
NC1CCN(c2nc3c(cc2F)c(=O)c(C(=O)O)cn3-c2ccc(F)cc2F)C1 (stereo unspecified) [Tosufloxacin tosylate] (stock concentration (mM, diluted 1:100): 7) | 1.34
C[C@@H]1C[C@H]2[C@@H]3CCC4=CC(=O)C=C[C@]4(C)[C@@]3(F)[C@@H](O)C[C@]2(C)[C@H]1C(=O)CO [Desoximetasone] (stock concentration (mM, diluted 1:100): 10) | 0.62
C/C=C1\[C@H]2C=C(C)C[C@]1(N)c1ccc(=O)[nH]c1C2 [Huperzine a] (stock concentration (mM, diluted 1:100): 10) | 3.17
CN1CCN(CCCN2c3ccccc3Sc3ccc(Cl)cc32)CC1 [Prochlorperazine] (stock concentration (mM, diluted 1:100): 10.4) | 2.72
C=CC1=C(C(=O)O)N2C(=O)[C@@H](NC(=O)/C(=N\OCC(=O)O)c3csc(N)n3)[C@H]2SC1 [Cefixime trihydrate] (stock concentration (mM, diluted 1:100): 10) | 2.05
Cc1occc(=O)c1O [Maltol] (stock concentration (mM, diluted 1:100): 10) | 1.2
C=CC[C@@H]1/C=C(\C)C[C@H](C)C[C@H](OC)[C@H]2O[C@@](O)(C(=O)C(=O)N3CCCC[C@H]3C(=O)O[C@H](/C(C)=C/[C@@H]3CC[C@@H](O)[C@H](OC)C3)[C@H](C)[C@@H](O)CC1=O)[C@H](C)C[C@@H]2OC [Tacrolimus] (stock concentration (mM, diluted 1:100): 10) | 0.75
COc1ccc(/C=C/C(=O)Nc2ccccc2C(=O)O)cc1OC [Tranilast] (stock concentration (mM, diluted 1:100): 10) | 0.24
CC[C@H]1OC(=O)[C@H](C)[C@@H](O[C@H]2C[C@@](C)(OC)[C@@H](O)[C@H](C)O2)[C@H](C)[C@@H](O[C@@H]2O[C@H](C)C[C@H](N(C)C)[C@H]2O)[C@](C)(OC)C[C@@H](C)C(=O)[C@H](C)[C@@H](O)[C@]1(C)O [Clarithromycin] (stock concentration (mM, diluted 1:100): 10) | -0.51
COc1cc(C(=O)NC2CCCNC2)cc(OC)c1OC (stereo unspecified) [Troxipide] (stock concentration (mM, diluted 1:100): 10.1) | -0.11
Oc1ccc(/C=C/c2cc(O)cc(O)c2)cc1 [Resveratrol] (stock concentration (mM, diluted 1:100): 10) | 5.86
CC(Oc1c(Cl)cccc1Cl)C1=NCCN1 (stereo unspecified) [Lofexidine hydrochloride] (stock concentration (mM, diluted 1:100): 10) | 7.06
CN1C(=O)CC[C@H]1c1cccnc1 [Cotinine] (stock concentration (mM, diluted 1:100): 10) | -0.11
CN1C(C(=O)Nc2ccccn2)=C(O)c2ccccc2S1(=O)=O [Piroxicam] (stock concentration (mM, diluted 1:100): 10) | -3.86
O=c1[nH]cnc2c1ncn2[C@H]1CC[C@@H](CO)O1 [Didanosine] (stock concentration (mM, diluted 1:100): 10.1) | -0.63
CC(C)(C)NCC(O)c1ccc(O)c(CO)c1 (stereo unspecified) [Salbutamol sulfate] (stock concentration (mM, diluted 1:100): 9.7) | -0.05
Cc1cc2c(s1)Nc1ccccc1N=C2N1CCN(C)CC1 [Olanzapine] (stock concentration (mM, diluted 1:100): 9.9) | 2.56
Nc1ccn([C@H]2CC[C@@H](CO)O2)c(=O)n1 [Zalcitabine] (stock concentration (mM, diluted 1:100): 10) | 1.61

SMILES | CDA2-GFP sporulation assay sensitivity score
CN(C)CCCC1(c2ccc(F)cc2)OCc2cc(C#N)ccc21 (stereo unspecified) [Citalopram hydrobromide] (stock concentration (mM, diluted 1:100): 7.9) | -1.83
Fc1ccc([C@@H]2CCNC[C@H]2COc2ccc3c(c2)OCO3)cc1 [Paroxetine] (stock concentration (mM, diluted 1:100): 8.8) | -1.35
CCCCN1CCCC1CNC(=O)c1cc(C#N)c2ccccc2c1OC (stereo unspecified) [Nafadotride] (stock concentration (mM, diluted 1:100): 10) | 3.66
CN1CCN(C2=Nc3ccccc3Oc3ccc(Cl)cc32)CC1 [Loxapine succinate] (stock concentration (mM, diluted 1:100): 11) | 2.27
Nc1nc(O)c2ncn(CCC(CO)CO)c2n1 [Penciclovir] (stock concentration (mM, diluted 1:100): 10) | 0.81
Cc1[nH]cnc1CN1CCc2c(c3ccccc3n2C)C1=O [Alosetron hydrochloride] (stock concentration (mM, diluted 1:100): 8.9) | -0.89
O=C1CC[C@@H](C(=O)N2CSC[C@H]2C(=O)O)N1 [Pidotimod] (stock concentration (mM, diluted 1:100): 10) | 0.46
Cc1ccnc2c1NC(=O)c1cccnc1N2C1CC1 [Viramune] (stock concentration (mM, diluted 1:100): 10) | -3.55
CC(=O)OCC(=O)NCCCOc1cccc(CN2CCCCC2)c1 [Roxatidine acetate hydrochloride] (stock concentration (mM, diluted 1:100): 9.1) | 0.57
CN(C)CC/C=C1/c2ccccc2COc2ccc(CC(=O)O)cc21 [Olopatadine hydrochloride] (stock concentration (mM, diluted 1:100): 12.7) | 1.08
CCN(CC)CC1CCCCN1CC(=O)N1c2ccccc2C(=O)Nc2cccnc21 (stereo unspecified) [Otenzepad] (stock concentration (mM, diluted 1:100): 10) | 0.65
CCCN[C@H]1CCc2nc(N)sc2C1 [Pramipexole] (stock concentration (mM, diluted 1:100): 10) | -1.03
CNC(=C[N+](=O)[O-])NCCSCc1csc(CN(C)C)n1 [Nizatidine] (stock concentration (mM, diluted 1:100): 10) | -0.14
CC[N+](C)(CC)CCOC(=O)C(O)(c1ccccc1)C1CCCCC1 (stereo unspecified) [Oxyphenonium bromide] (stock concentration (mM, diluted 1:100): 10) | 0.76
CCOC(=O)c1ncn2c1CN(C)C(=O)c1cc(F)ccc1-2 [Flumazenil] (stock concentration (mM, diluted 1:100): 10) | 1.01
Nc1nc2ccc(OC(F)(F)F)cc2s1 [Riluzole] (stock concentration (mM, diluted 1:100): 9.9) | 16.9 (active)
O=c1c(O[C@@H]2O[C@H](CO)[C@H](O)[C@H](O)[C@H]2O)c(-c2ccc(O)c(O)c2)oc2cc(O)cc(O)c12 [Hyperoside] (stock concentration (mM, diluted 1:100): 8.8) | 0.06
Cc1c(O)cccc1C(=O)N[C@@H](CSc1ccccc1)[C@H](O)CN1C[C@H]2CCCC[C@H]2C[C@H]1C(=O)NC(C)(C)C [Nelfinavir mesylate] (stock concentration (mM, diluted 1:100): 8.6) | 4.48
